From PubChem BioAssay AID1637 (Sanford-Burnham Center for Chemical Genomics, 2009) come the findings set out here.

In all, about 3,700 compounds went through this assay and fewer than 10 were called active. Not all results are given here. A number with no mark means an inactive call. No rule for the calls is given here.

The nature of this assay: NMR binding screen, influenza A RNA promoter, Kd (AID 1637). To be noted: NMR binding to influenza A RNA promoter.
Take `COC(=O)Nc1nnc(-c2ccncc2)s1`: the Kd (as a rule, the equilibrium constant for the complex coming apart) was above 4 mM.

For `Cc1nc2[nH]onc2c2nccc(=O)c12`, the Kd is above 4 mM.

`CN(c1ccccc1C(=O)N1CCCC1)S(C)(=O)=O`: the Kd is above 4 mM.

Turning to `CS/C(N)=C\C(C)=O`, the Kd is above 4 mM.

As to `O=C(CC1SC(=O)NC1=O)Nc1nccs1` (configuration not stated), the Kd is above 4 mM.

With `Cc1cc(CN2C(=O)c3ccccc3C2=O)on1`, the Kd was above 4 mM.

With `O=C(NCc1cccs1)c1ccc2c(c1)OCCO2`, the Kd is above 4 mM.

With `O=S(=O)(O)c1cc[n+]([O-])cc1`, the Kd was above 4 mM.

Turning to `CC(=O)N1CCN(S(=O)(=O)c2ccccc2)CC1`, the Kd was above 4 mM.

Regarding `Nc1nc(-c2ccc(O)cc2)cs1`, the Kd is above 4 mM.

Take `CC(C)=NNC(=O)C(=O)Nc1ccc(F)cc1`: the Kd is above 4 mM.

On to `S=C(c1ccc(N2CCOCC2)cc1)N1CCOCC1`, for which the Kd was above 4 mM.

Take `O=C(c1ccncc1)c1ccc(Br)cc1`: the Kd is above 4 mM.

As for `Nc1oncc1-c1ccccn1`, the Kd was above 4 mM.

For `Cc1oc(-c2ccccc2)cc1C(=O)O`, the Kd was above 4 mM.

Take `COc1ccc(-c2coc3c(OC)c(OC)cc(OC)c3c2=O)cc1`: the Kd was above 4 mM.

Consider `Nc1ncnc(Nc2ccccc2C(F)(F)F)n1`, for which the Kd was above 4 mM.

Take `CN1C(=O)/C(=C/c2ccc(O)cc2O)SC1=S`: the Kd is above 4 mM.

Turning to `CC(=O)c1cccc(N=C2NC(=O)CS2)c1`, the Kd was above 4 mM.

Turning to `O=C1CSC(=Nc2ccccc2[N+](=O)[O-])N1`, the Kd is above 4 mM.

For the compound `NC(=O)c1ccc(NC(=O)C2CC2)cc1`, the Kd was above 4 mM.

As to `CC(C)(C)CC(=O)NNC(=O)c1cnccn1`, the Kd is above 4 mM.

As to `O=C(O)c1coc2c1C(=O)CCC2`, the Kd was above 4 mM.

As to `CC1=NN(c2ccc(C)cc2)C(=O)C1`, the Kd was above 4 mM.

On to `CN1CCC(N2CCOCC2)CC1`, for which the Kd was above 4 mM.

For the compound `O=C(O)CCCNC(=O)c1ccccc1C(=O)O`, the Kd is above 4 mM.

As for `Cc1nc(NC2=NCCC(=O)N2)nc2ccccc12`, the Kd was above 4 mM.

For the compound `COCCOc1nc2ccccc2nc1C`, the Kd is above 4 mM.

With `Cc1cc(OC(=O)c2ccco2)c([N+](=O)[O-])c(=O)[nH]1`, the Kd was above 4 mM.

Turning to `COc1cccc(/C=C/C(=O)O)c1C(C)C`, the Kd was above 4 mM.

For `Cn1nc(C(=O)N2CCCC2)c2ccccc2c1=O`, the Kd was above 4 mM.

On to `CCN1CCC(=NO)CC1`, for which the Kd was above 4 mM.

On to `NC1=NC(=O)/C(=C/c2ccccc2[N+](=O)[O-])S1`, for which the Kd was above 4 mM.

As to `COc1cc2nc(N3CCNCC3)nc(N)c2cc1OC`, the Kd is 0.078 mM (active).

Turning to `O=C1C2CC=CCC2C(=O)N1c1ccccc1O` (configuration not stated), the Kd is above 4 mM.

`Cc1nc2ccccc2c(=O)[nH]1`: the Kd is above 4 mM.

Regarding `CCn1nnc(NC(=O)c2ccccc2Br)n1`, the Kd is above 4 mM.

On to `O=C(Nc1cccnc1)N1CCOCC1`, for which the Kd was above 4 mM.

On to `CN1CCN(CC(=O)N2CCc3ccccc32)CC1`, for which the Kd was above 4 mM.

With `COc1ccc(-c2c(O)c3c(OC)c4c(cc3oc2=O)OC(C)(C)CC4)cc1`, the Kd was above 4 mM.

`Nc1cc(=O)[nH]c(=S)n1-c1ccc(F)cc1`: the Kd was above 4 mM.

As for `CCCN1CCC(N2CCC(O)CC2)CC1`, the Kd is above 4 mM.

Regarding `OCc1cccc2c1OCCO2`, the Kd is above 4 mM.

For `O=C1NC(=O)/C(=C\c2ccncc2)S1`, the Kd is above 4 mM.

Consider `O=c1[nH]cc(NCc2ccccc2)c(=O)[nH]1`, for which the Kd is above 4 mM.

On to `Cc1c(O)c(O)cc2c1CC=C1[C@@]2(C)CC[C@@]2(C)C3C[C@](C)(C(=O)O)CC[C@]3(C)CC[C@]12C` (some centres not stated), for which the Kd is above 4 mM.

Consider `O=C(NN1CCOCC1)c1ccccc1F`, for which the Kd is above 4 mM.

Regarding `O=C(NC1=NCCS1)c1cccc(F)c1`, the Kd was above 4 mM.

For `O=C(CSc1ncn[nH]1)c1ccccc1`, the Kd was above 4 mM.

As for `COc1ccc2c(c1)c1n[nH]c(=S)nc1n2C`, the Kd is above 4 mM.

Consider `Cc1cc(=O)n2ncn(Cc3ccccc3)c2n1`, for which the Kd is above 4 mM.

For the compound `CCC1(CC)C(=O)N=C(N)NC1=O`, the Kd was above 4 mM.

Turning to `NS(=O)(=O)c1ccc(NC(=O)C2CC2)cc1`, the Kd was above 4 mM.

In the case of `CCOC(=O)c1c(C)[nH]c2ccc(O)cc12`, the Kd is above 4 mM.

`CCN1CCC(NC2CCC(O)CC2)CC1` (configuration not stated): the Kd is above 4 mM.

With `CC1SC(=NC(=O)c2ccncc2)NC1=O` (configuration not stated), the Kd is above 4 mM.

On to `O=c1[nH]c(O)c(C=NCc2cccs2)c(=O)[nH]1`, for which the Kd is above 4 mM.

Regarding `Cc1ccccc1NC(=O)CC1NCCNC1=O` (configuration not stated), the Kd was above 4 mM.

Take `Cc1cccc(CSc2nncc(=O)[nH]2)c1`: the Kd is above 4 mM.

Turning to `O=C(Cc1ccc(F)cc1)Nc1ncccn1`, the Kd is above 4 mM.

Turning to `Cc1occc1C(=O)NCc1ccccn1`, the Kd is above 4 mM.

Regarding `Cc1ccc(SCc2nc(-c3ccncc3)no2)cc1`, the Kd is above 4 mM.

Consider `CC(=O)NC(NC(C)=O)c1ccccc1`, for which the Kd was above 4 mM.

With `Nc1ccc(-n2cccn2)cc1`, the Kd was above 4 mM.

Consider `O=C1c2cccnc2C(=O)N1Cc1ccc2c(c1)OCO2`, for which the Kd is above 4 mM.

Turning to `Cn1cnc2cc(NC(=O)c3ccco3)ccc21`, the Kd was above 4 mM.

With `Cc1c(/C=N\n2cnnc2)c2ccccc2n1C`, the Kd was above 4 mM.

For the compound `O=C(O)c1cccc2c1OCCCO2`, the Kd was above 4 mM.

For the compound `OCCCc1nc2ccc(C(F)(F)F)cc2[nH]1`, the Kd is above 4 mM.

Turning to `CS(=O)(=O)NC1CCN(Cc2ccccc2)CC1`, the Kd was above 4 mM.

As to `CC(C)C(C)/C=C/C(C)[C@H]1CCC2C3=CCC4CC(=O)CC[C@]4(C)C3CC[C@@]21C` (some centres not stated), the Kd is above 4 mM.

With `Oc1ccc(C2SCCS2)cc1`, the Kd is above 4 mM.

Consider `NC(=O)Cn1nnc(-c2ccc(C(F)(F)F)cc2)n1`, for which the Kd was above 4 mM.

For the compound `COc1c(O)cc2c(c1O)[C@H]1O[C@H](CO)[C@@H](O)[C@H](O)[C@@H]1OC2=O`, the Kd is above 4 mM.

Regarding `CC1(c2ccncc2)NC(=O)NC1=O` (configuration not stated), the Kd is above 4 mM.

Regarding `CSc1ncc(C(=O)O)n1Cc1ccccc1`, the Kd is above 4 mM.

For `Cc1csc(SCC(=O)N2CCCC2)n1`, the Kd was above 4 mM.
